Experimental data from PubChem BioAssay AID1159580 (chemical genetic matrix, 2015).
The whole screen tested about 5,500 compounds, of which about 2,000 (36%) were called active. Not shown: some 18% with an inconclusive outcome. Cut-off read from the data, not from the text of the source: active = normalized growth mostly below about 0.91 (no sharp cut-off); inconclusive = no clear call, values can overlap the other calls; inactive = mostly above about 0.92. The list shows a part of the results.

Assay: chemical genetic growth profiling, strain panel (AID 1159580);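 note: tested at 20 µM; growth read once vehicle control cultures reached saturation at 30 °C; 1 = growth at the plate median or of vehicle wells; lower values mean less growth of the strain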
Conditions: growth OD

Measured: normalized growth

COc1cc(C(=O)NCc2ccc(OCCN(C)C)cc2)cc(OC)c1OC
inactive: S. cerevisiae deletion strains, locus YJL187C, strain SWE1, active compounds read low 0.99 | S. cerevisiae deletion strains, locus YJR043C, strain POL32, active compounds read low 0.984 | S. cerevisiae deletion strains, locus YJR066W, strain TOR1, active compounds read low 0.929 | S. cerevisiae deletion strains, locus YKL009W, strain mrt4, active compounds read low 1.01 | S. cerevisiae deletion strains, locus YKL068W, active compounds read low 0.978 | S. cerevisiae deletion strains, locus YKL085W, strain MDH1 (second series), active compounds read low 0.975 | S. cerevisiae deletion strains, locus YKL085W, strain MDH1, active compounds read low 0.975 | S. cerevisiae deletion strains, locus YKL160W, strain elf1, active compounds read low 0.947 | S. cerevisiae deletion strains, locus YKL190W, strain CNB1, active compounds read low 0.986 | S. cerevisiae deletion strains, locus YKR001C, strain vps1, active compounds read low 0.983 | S. cerevisiae deletion strains, locus YKR026C, strain gcn3, active compounds read low 0.989 | S. cerevisiae deletion strains, locus YKR091W, strain srl3, active compounds read low 0.993 | S. cerevisiae deletion strains, locus YLL001W, strain dnm1, active compounds read low 1 | S. cerevisiae deletion strains, locus YLL026W, active compounds read low 1 | S. cerevisiae deletion strains, locus YLL041C, strain sdh2, active compounds read low 1 | S. cerevisiae deletion strains, locus YLR027C, strain aat2, active compounds read low 0.996 | S. cerevisiae deletion strains, locus YLR039C, strain RIC1, active compounds read low 0.954 | S. cerevisiae deletion strains, locus YLR058C, strain SHM2, active compounds read low 0.97 | S. cerevisiae deletion strains, locus YLR102C, strain apc9, active compounds read low 0.984 | S. cerevisiae deletion strains, locus YLR113W, strain HOG1, active compounds read low 0.986 | S. cerevisiae deletion strains, locus YLR221C, strain rsa3, active compounds read low 1.01 | S. cerevisiae deletion strains, locus YLR258W, strain gsy2, active compounds read low 0.999 | S. cerevisiae deletion strains, locus YLR262C, strain YPT6 (second series), active compounds read low 1.02 | S. cerevisiae deletion strains, locus YLR262C, strain YPT6, active compounds read low 0.965 | S. cerevisiae deletion strains, locus YLR268W, strain sec22, active compounds read low 0.971 | S. cerevisiae deletion strains, locus YLR320W, strain mms22, active compounds read low 0.978 | S. cerevisiae deletion strains, locus YLR330W, strain CHS5, active compounds read low 0.999 | S. cerevisiae deletion strains, locus YLR342W, strain FKS1 (second series), active compounds read low 1.07 | S. cerevisiae deletion strains, locus YLR342W, strain FKS1, active compounds read low 0.991 | S. cerevisiae deletion strains, locus YLR357W, strain rsc2, active compounds read low 0.959 | S. cerevisiae deletion strains, locus YLR370C, strain arc18, active compounds read low 0.99 | S. cerevisiae deletion strains, locus YLR371W, strain rom2, active compounds read low 0.984 | S. cerevisiae deletion strains, locus YLR384C, strain iki3, active compounds read low 1 | S. cerevisiae deletion strains, locus YLR418C, strain cdc73, active compounds read low 1.01 | S. cerevisiae deletion strains, locus YML016C, strain PPZ1, active compounds read low 0.991 | S. cerevisiae deletion strains, locus YML032C, strain rad52, active compounds read low 0.987 | S. cerevisiae deletion strains, locus YML120C, strain ndi1, active compounds read low 1.01 | S. cerevisiae deletion strains, locus YML124C, strain tub3, active compounds read low 0.982 | S. cerevisiae deletion strains, locus YMR058W, strain fet3, active compounds read low 1.02 | S. cerevisiae deletion strains, locus YMR078C, strain ctf18, active compounds read low 0.984 | S. cerevisiae deletion strains, locus YMR125W, strain sto1, active compounds read low 0.961 | S. cerevisiae deletion strains, locus YMR129W, active compounds read low 1.01 | S. cerevisiae deletion strains, locus YMR205C, strain PFK2, active compounds read low 0.992 | S. cerevisiae deletion strains, locus YMR223W, strain ubp8, active compounds read low 1.03 | S. cerevisiae deletion strains, locus YMR231W, strain pep5, active compounds read low 1 | S. cerevisiae deletion strains, locus YMR307W, strain GAS1, active compounds read low 1.05 | S. cerevisiae deletion strains, locus YNL067W, strain RPL9B, active compounds read low 0.972 | S. cerevisiae deletion strains, locus YNL071W, strain lat1, active compounds read low 0.991 | S. cerevisiae deletion strains, locus YNL183C, strain NPR1, active compounds read low 0.937 | S. cerevisiae deletion strains, locus YNL209W, strain ssb2, active compounds read low 0.988 | S. cerevisiae deletion strains, locus YNL233W, strain BNI4, active compounds read low 0.994 | S. cerevisiae deletion strains, locus YNL248C, strain rpa49, active compounds read low 0.95 | S. cerevisiae deletion strains, locus YNL250W, strain rad50, active compounds read low 0.977 | S. cerevisiae deletion strains, locus YNL271C, strain bni1, active compounds read low 0.976 | S. cerevisiae deletion strains, locus YNL298W, strain CLA4, active compounds read low 0.997 | S. cerevisiae deletion strains, locus YNL307C, strain MCK1, active compounds read low 0.98 | S. cerevisiae deletion strains, locus YNL322C, strain KRE1 (second series), active compounds read low 0.983 | S. cerevisiae deletion strains, locus YNL322C, strain KRE1, active compounds read low 0.984 | S. cerevisiae deletion strains, locus YNR049C, strain mso1, active compounds read low 1 | S. cerevisiae deletion strains, locus YNR052C, strain pop2, active compounds read low 0.988 | S. cerevisiae deletion strains, locus YOL012C, strain htz1 1.41 | S. cerevisiae deletion strains, locus YOL147C, strain pex11, active compounds read low 0.991 | S. cerevisiae deletion strains, locus YOR001W, strain rrp6, active compounds read low 1.01 | S. cerevisiae deletion strains, locus YOR061W, strain CKA2, active compounds read low 0.962 | S. cerevisiae deletion strains, locus YOR069W, strain VPS5, active compounds read low 0.997 | S. cerevisiae deletion strains, locus YOR070C, strain gyp1, active compounds read low 0.997 | S. cerevisiae deletion strains, locus YOR080W, strain dia2, active compounds read low 0.997 | S. cerevisiae deletion strains, locus YOR083W, strain WHI5, active compounds read low 0.927 | S. cerevisiae deletion strains, locus YOR106W, strain vam3, active compounds read low 0.98 | S. cerevisiae deletion strains, locus YOR136W, strain idh2, active compounds read low 0.98 | S. cerevisiae deletion strains, locus YOR144C, strain elg1, active compounds read low 0.993 | S. cerevisiae deletion strains, locus YOR184W, strain ser1, active compounds read low 0.985 | S. cerevisiae deletion strains, locus YOR231W, strain MKK1, active compounds read low 0.984 | S. cerevisiae deletion strains, locus YOR265W, strain rbl2, active compounds read low 1 | S. cerevisiae deletion strains, locus YOR270C, strain vph1, active compounds read low 0.973 | S. cerevisiae deletion strains, locus YOR290C, strain snf2, active compounds read low 0.972 | S. cerevisiae deletion strains, locus YOR316C, strain cot1, active compounds read low 0.977 | S. cerevisiae deletion strains, locus YPL051W, strain arl3, active compounds read low 0.982 | S. cerevisiae deletion strains, locus YPL055C, strain LGE1, active compounds read low 0.931 | S. cerevisiae deletion strains, locus YPL078C, strain atp4, active compounds read low 0.965 | S. cerevisiae deletion strains, locus YPL106C, strain sse1, active compounds read low 0.935 | S. cerevisiae deletion strains, locus YPL240C, strain hsp82, active compounds read low 0.995 | S. cerevisiae deletion strains, locus YPL256C, strain CLN2, active compounds read low 0.97 | S. cerevisiae deletion strains, locus YPR119W, strain clb2, active compounds read low 0.981 | S. cerevisiae deletion strains, locus YPR141C, strain kar3, active compounds read low 0.969 | S. cerevisiae deletion strains, locus YPR163C, strain tif3, active compounds read low 0.988 | S. cerevisiae deletion strains, locus YPR167C, strain met16, active compounds read low 0.994 | S. cerevisiae deletion strains, strain wtn01, active compounds read low 1 | S. cerevisiae strains, strain wild type, active compounds read low 0.979
